Measured values reported in PubChem BioAssay AID686978 (National Center for Advancing Translational Sciences (NCATS), 2013).
The whole screen tested about 420,000 compounds, of which about 64,000 (15%) were called active. About 27% were inconclusive and are not listed. Only a sample is shown. Unmarked numbers belong to inactive results. Calls follow the shape of the dose curve; as a rule, active = well fitted inhibition curve with a large enough effect; inconclusive = small, poorly fitted or top-dose-only effect; inactive = flat fitted curve, though single readings scatter.

assay: qHTS for Inhibitors of human tyrosyl-DNA phosphodiesterase 1 (TDP1): qHTS in cells in absence of CPT; settings: DT40 Tdp1-/- hTDP1 cells, no CPT, ATP luminescence, 48 h; activity change, negative = growth inhibition: at 46.2 µM (top of the series); also: nearly all actives have a fitted effect of over 55% in size
Method in brief: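 No-CPT arm: Tdp1-/-;hTDP1 DT40 cells (400/well) plus compounds, incubated ≥48 hr at 37 °C. Readout CellTiter-Glo luminescence.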
% is scaled to controls: 0 for no effect and ±100 for the full control effect; potency is read from the fitted curve at half-maximal effect.

Structure (SMILES)	activity change, negative = growth inhibition	Potency
Cn1c(=O)[nH]c(=O)c2c1nc(NCCCn1ccnc1)n2Cc1cccc(Br)c1	-8%	
COC(=O)CN1C(=S)N(c2ccccc2)C(=O)C1CC(=O)Nc1ccc(Cl)cc1 (stereo not drawn)	-25.1%	
O=C(Cn1nc(Cc2cccnc2)c2ccccc2c1=O)NCC1CCCO1 (stereo not drawn)	-3.45%	
CCOC(=O)c1sc(NC(=O)/C=C/c2ccc(C(C)C)cc2)c(C(=O)OCC)c1C	-21.3%	
CN(C)c1nc(NN)nc(Nc2ccc(F)cc2)n1	-27%	
CCCNC(=O)NC(=O)COC(=O)CC(NC(N)=O)c1ccc(Cl)cc1 (stereo not drawn)	-0.325%	
CCOc1ccc(S(=O)(=O)N2CCC(C(=O)NCC(=O)Nc3cccc(Cl)c3C)CC2)cc1	-24.1%	
O=C(CSc1ccc([N+](=O)[O-])cn1)Nc1ccc(N2CCOCC2)cc1	-0.217%	
O=C(CCC(=O)OCc1cccc(C(=O)Oc2ccccc2)c1)Nc1cccc2ccccc12	-21.2%	
Cc1ccc2c(c1)c1ncnc(N3CCc4ccccc4C3)c1n2C		20.6 µM (active)
Nc1nc(NCc2ccccc2)n(-c2ccccc2)n1	-8.65%	
CN(C(=O)c1ccccc1)c1nccnc1C#N	-11.8%	
COc1ccc(CCNC(=O)CCCn2c(=O)c3ccccc3n(Cc3ccc(F)cc3Cl)c2=O)cc1OC	-1.95%	
Cc1nc2c(OCc3cccc(Cl)c3)cccn2c1N(C)CC1CC1		20.6 µM (active)
O=C(NNC(=O)c1ccccc1O)c1ccccc1O		2.91 µM (active)
Nc1c(C(=O)O)cnn1-c1ccccc1	-27.1%	
COc1ccc(CNC(=O)C(C)NCc2ccccc2Cl)cc1 (stereo not drawn)	-7.52%	
CCc1ccc(NC(=O)CN2C(=O)COc3ccc(S(=O)(=O)N4CCCC4)cc32)cc1	-28.2%	
Cc1ccc(NC(=O)C2CC2c2ccccc2)cc1 (stereo not drawn)	2.36%	
O=C(Oc1ccccc1)Oc1ccc2c(c1)oc(=O)c1ccccc12	-12.5%	
CCC(C(=O)Nc1ccc2c(c1)OCCO2)c1ccccc1 (stereo not drawn)	-21%	
CCN(CC)S(=O)(=O)c1ccc2c3c(cccc13)C(=O)S2	-13.9%	
C/C=C(\C)C(=O)OC1C(OC(=O)C2(C)OC2C)c2cc3ccc(=O)oc3cc2OC1(C)C (stereo not drawn)	-10.9% [at 9.04 µM]	
COc1cccc(CCNC(=O)c2cccc(NC(=O)C3=C(C)OCCS3)c2)c1	-62.7%	
O=C(CNC(=O)Cc1ccccc1)N=Nc1c(O)[nH]c2ccc(Br)cc12	-29.5%	
CN(C)S(=O)(=O)c1cccc(C(=O)OCC(=O)N2CCCC2=O)c1	26.4%	
CCOC(=O)C1(C)CCCN(C(=O)c2ccc(N(C)C)cc2)C1 (stereo not drawn)	-16.9%	

Structure (SMILES)	activity change, negative = growth inhibition	Potency
CCOC(=O)c1[nH]c2ccc(C)cc2c1N=C(C)N(C)C	3.19%	
COc1ccc(CCn2c(=N)c(C(=O)NCC3CCCO3)cc3c(=O)n4cccc(C)c4nc32)cc1OC (stereo not drawn)		0.517 µM (active)
CCc1ccc(NC(=O)CN2C(=O)CSC2=O)cc1	-14.3%	
CC1(C)OC(=O)C2=C(C[C@@H](C3CCCCC3)O[C@@H]2c2ccc(Cl)cc2)O1		20.6 µM (active)
COc1ccc(CNC(=O)COC(=O)CCS(=O)(=O)c2ccc(C)cc2)cc1OC	1.8%	
CCc1ccccc1NC(=O)CN(C)C(=O)c1cc(C2CC2)nn1-c1ccccc1	-15.7%	
CCOC(=O)C1=C(CN2CCCCCC2)NC(=O)NC1c1cccc([N+](=O)[O-])c1 (stereo not drawn)		20.6 µM (active)
CCOC(=O)c1sc2nc(C)nc(SCC(N)=O)c2c1C	2.57%	
O=C(NN1CCOCC1)c1cccc(F)c1	-5.34%	
Cc1ccc(Cl)cc1N(C)C(=O)C1CCCN(c2ncnc3onc(-c4ccc(F)cc4)c23)C1 (stereo not drawn)		4.11 µM (active)
O=C1CCCCC1C(=O)c1ccccc1 (stereo not drawn)	0.152%	
O=c1c(-c2ccccc2)coc2c(CN3CCOCC3)c(O)ccc12	-9.85%	
COc1cc(CN2CCCN(C)CC2)c([N+](=O)[O-])cc1OC	-12.1%	
O=C(CCc1cn(Cc2ccc(F)cc2)c2ccccc12)NC1CCCCC1	-9.81%	
COCCNC(=O)CSc1nc(N)c(NC(=O)c2ccco2)c(=O)[nH]1	17.3%	
CC(C)C(=O)Nc1ccc2c3c(cccc13)CC2	-15.8%	
COc1ccc(CCNC(=O)CSc2nnc(-c3cccc(F)c3)o2)cc1OC	-4.14%	
CCOC(=O)[C@@H]1[C@H]2COc3cc(OC)ccc3[C@H]2N2C(=O)N(c3ccc(F)cc3)C(=O)[C@]12C	-18.1%	
CCCOC(=O)c1ccc(N2C(=O)c3ccccc3C2=O)cc1	7.66%	
CCN(CC)C(=O)CSc1nnc(CNc2ccc(F)cc2)n1Cc1ccco1	0.469%	
COc1ccc(Br)c2c1C(=O)CC2	-9.71%	
O=C(O)/C=C\C(=O)Nc1ccc(OCc2ccccc2)cc1	3.99%	
C[C@H]1CN([C@@H](C)CO)C(=O)CCCn2nncc2CO[C@@H]1CN(C)Cc1ccc(Oc2ccccc2)cc1		18.4 µM (active)
CCOC(=O)CN1C(=O)C(=O)c2cc(C)ccc21		14.6 µM (active)
CN(C)S(=O)(=O)c1cccc(NC(=O)COC(=O)C2(c3ccccc3F)CCCC2)c1		13 µM (active)
Cc1ccc(NC(=O)CSc2nc3ccccc3c3nc(CCn4cncc4C)nn23)cc1F		20.6 µM (active)
